Records with an inconclusive call do not appear. A number with no mark means an inactive call. Calls of active or inactive are those of the source. Calls come from the whole dose curve; as a rule, active = well fitted inhibition curve with a large enough effect in the repeat runs; inconclusive = weak or mixed curves; inactive = no such curve, though single readings can be large or run the other way.
% is set by controls: 0 for no effect and ±100 for the full control effect; potency is the fitted concentration of half-maximal effect.

Cytochrome P450 2C9 (Homo sapiens), sequence (P11712 whole entry, looked up): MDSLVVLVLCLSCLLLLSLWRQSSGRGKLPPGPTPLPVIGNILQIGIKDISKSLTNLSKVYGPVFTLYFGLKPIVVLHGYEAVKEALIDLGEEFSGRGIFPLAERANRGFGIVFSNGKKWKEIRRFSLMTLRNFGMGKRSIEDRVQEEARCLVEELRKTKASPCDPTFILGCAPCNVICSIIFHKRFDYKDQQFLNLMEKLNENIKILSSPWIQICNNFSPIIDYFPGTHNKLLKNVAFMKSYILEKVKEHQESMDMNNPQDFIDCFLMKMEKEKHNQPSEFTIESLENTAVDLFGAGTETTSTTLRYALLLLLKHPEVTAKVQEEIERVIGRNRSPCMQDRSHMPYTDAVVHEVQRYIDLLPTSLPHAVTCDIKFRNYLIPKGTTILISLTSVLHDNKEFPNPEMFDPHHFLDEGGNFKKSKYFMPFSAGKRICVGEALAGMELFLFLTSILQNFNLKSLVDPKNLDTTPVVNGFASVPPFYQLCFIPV

The target of the first experiment is Cytochrome P450 2C19 (Homo sapiens) (UniProt P33261). Kind of experiment: Cytochrome P450 Family 2 Subfamily C Member 19 (CYP2C19) small molecule antagonists: luciferase reporter qHTS assay (AID 1671197). Note: nearly all actives have a fitted effect of over 65% in size. As to conditions: P450-Glo CYP2C19 enzyme, luciferin luminescence, 1 h; series mostly up to 52.9 µM; activity change, negative = inhibition: at the top concentration. The essentials: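 Inhibition of CYP2C19 was scored from loss of luminescence in a P450-Glo proluciferin substrate assay, NADPH-started and run 1 h at 37C, with ketoconazole as positive control.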
Cytochrome P450 2C19 (Homo sapiens), sequence (P33261 whole entry, looked up): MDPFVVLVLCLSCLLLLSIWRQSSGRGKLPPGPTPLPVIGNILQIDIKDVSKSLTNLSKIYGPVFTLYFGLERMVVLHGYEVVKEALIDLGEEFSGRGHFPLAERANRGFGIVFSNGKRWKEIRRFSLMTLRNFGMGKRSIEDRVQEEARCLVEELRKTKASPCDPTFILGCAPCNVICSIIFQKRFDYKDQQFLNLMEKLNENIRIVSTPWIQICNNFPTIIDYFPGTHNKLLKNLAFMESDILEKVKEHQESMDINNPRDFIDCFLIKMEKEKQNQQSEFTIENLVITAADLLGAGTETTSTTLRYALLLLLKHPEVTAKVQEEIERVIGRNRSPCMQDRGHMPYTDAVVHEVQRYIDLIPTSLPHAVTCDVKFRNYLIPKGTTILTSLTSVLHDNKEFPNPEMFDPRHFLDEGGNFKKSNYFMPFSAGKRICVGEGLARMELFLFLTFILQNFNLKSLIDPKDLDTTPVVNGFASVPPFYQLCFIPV
(A reporter such as luciferase makes a cellular process visible.)
As to `CCN(CC)CCNC(=O)c1cc(S(C)(=O)=O)ccc1OC`, the “activity change, negative = inhibition” value is -5.4%. On the same count and under the same terms, the result for `N[C@H](C(=O)O)c1ccc(O)cc1` reads -11.6% [at 23.6 µM]; that for `O=C(O)CCCl`, -15.2% [at 115 µM]; that for `CC(C)c1cc2c(cc1S(=O)(=O)O)[C@@]1(C)CCC[C@@](C)(C(=O)O)[C@@H]1CC2`, -6.79%. Take `CO[C@]12C[C@@H](COC(=O)c3cncc(Br)c3)CN(C)[C@@H]1Cc1cn(C)c3cccc2c13`: the Potency is 2.45 µM (active). Still for that read-out and setting: the result for `CCn1ccnc1CC1COc2ccccc2O1` (stereo unspecified) reads 4.9 µM (active). Regarding `OCCOc1ccc(OCCO)cc1`, the “activity change, negative = inhibition” value is 13.8% [at 115 µM].

`CCS(=O)(=O)c1ccc(OC)c(C(=O)OC)c1`: the “activity change, negative = inhibition” value was -10.3%. Same read-out and setting: in the case of `COC(=O)c1cc(C(=O)OC)cc(S(=O)(=O)O)c1` it was -20% [at 115 µM]; in that of `CCCCCCCCCCCCN(CCCCCCCCCCCC)CCCCCCCCCCCC`, 6.84% [at 115 µM].

In the case of `Cc1sccc1Br`, the “activity change, negative = inhibition” value is 37.5%. The same measure, in the same setting: in the case of `CN1C(=O)N(C)C(O)C1O` (stereo unspecified) it was -26.6% [at 115 µM]. For the molecule `COC(=O)CCSCCC(=O)OC`, the “activity change, negative = inhibition” value is 0.739% [at 115 µM].

`O=[N+]([O-])c1ccc(F)cc1F`: the “activity change, negative = inhibition” value was 34.7% [at 115 µM].

Turning to `CCO[Si](CCC1CCC2OC2C1)(OCC)OCC` (stereo unspecified), the “activity change, negative = inhibition” value was -1.91% [at 115 µM].

Consider `CN1N=C(C(N)=O)CCC1=O`, for which the “activity change, negative = inhibition” value was -3.99%. Turning to `Cc1ccc(Cl)cc1Cl`, the “activity change, negative = inhibition” value was -10.9% [at 115 µM]. As for `C=C(C)C(=O)OCCCCCCCC(C)C`, the Potency is 71.5 µM (active).

The next experiment has as its target Cytochrome P450 2C9 (Homo sapiens) (UniProt P11712). The experiment in a line: Cytochrome P450 Family 2 Subfamily C Member 9 (CYP2C9) small molecule antagonists: luciferase reporter qHTS assay (AID 1671198). Note: nearly all actives have a fitted effect of over 50% in size. As to conditions: P450-Glo CYP2C9 enzyme assay, luciferin luminescence; series mostly up to 115 µM; activity change, negative = inhibition: at the top concentration. The essentials:
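CYP2C9 activity was measured with a P450-Glo proluciferin substrate. Enzyme–substrate mix was held with compound for 10 min at room temperature, then NADPH regeneration solution was added for 1 h at 37C. Luciferin product was read as luminescence.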
In the case of `C=CCCCCCCCCC=O`, the Potency was 31.7 µM (active).

With `CC(C)(O)C(=O)c1ccccc1`, the “activity change, negative = inhibition” value is -16.2%. Consider `O=C1OC(=O)C2CCCCC12` (stereo unspecified), for which the “activity change, negative = inhibition” value was 1.43%. Same read-out and setting: the result for `CC(=O)CC(C)(C)C1CCCCC1` reads -1.71%. Still for that read-out and setting: the result for `CC(C[N+](C)(C)C)OC(N)=O` (stereo unspecified) reads 6.5% [at 53 µM]. Same read-out and setting: in the case of `O=C1CC2CC1C1CCCC21` (stereo unspecified) it was -10.8%; in that of `CCC=O`, -5.79%; in that of `CC(=O)CC(C)C`, -0.0901%. As to `COC(=O)[C@@H](N)Cc1ccc(O)c(O)c1`, the “activity change, negative = inhibition” value is -8.76% [at 53 µM]. On to `CC/C=C\CC/C=C/C(OCC)OCC`, for which the Potency was 35.6 µM (active). Take `CO[Si](CCCOCC1CO1)(OC)OC` (stereo unspecified): the “activity change, negative = inhibition” value was -14.2%. Consider `CCOC(=O)c1ccc(C)cc1`, for which the “activity change, negative = inhibition” value is -6.95%. On the same count and under the same terms, the result for `NC(CSCC(=O)O)C(=O)O` (stereo unspecified) reads 0.448% [at 53 µM]; that for `CC(C)NCC(O)c1ccc(NS(C)(=O)=O)cc1` (stereo unspecified), -1.31%.

For `O=c1cc(CO)occ1O`, the “activity change, negative = inhibition” value was -5.72% [at 53 µM]. Turning to `CCN(CC)CCNC(=O)c1cc(S(C)(=O)=O)ccc1OC`, the “activity change, negative = inhibition” value was 7.77% [at 53 µM].

On to `N[C@H](C(=O)O)c1ccc(O)cc1`, for which the activity change, negative = inhibition is -0.95% [at 23.6 µM]. For the molecule `O=C(O)CCCl`, the “activity change, negative = inhibition” value was -0.58%. Still for that read-out and setting: in the case of `CC(C)c1cc2c(cc1S(=O)(=O)O)[C@@]1(C)CCC[C@@](C)(C(=O)O)[C@@H]1CC2` it was -9.88% [at 53 µM]. Same read-out and setting: the result for `CO[C@]12C[C@@H](COC(=O)c3cncc(Br)c3)CN(C)[C@@H]1Cc1cn(C)c3cccc2c13` reads -19.5% [at 53 µM]. `CCn1ccnc1CC1COc2ccccc2O1` (stereo unspecified): the “activity change, negative = inhibition” value was -4.29% [at 53 µM].

Take `OCCOc1ccc(OCCO)cc1`: the “activity change, negative = inhibition” value was -0.859%. The same measure, in the same setting: in the case of `CCS(=O)(=O)c1ccc(OC)c(C(=O)OC)c1` it was 64.8% [at 53 µM]; in that of `COC(=O)c1cc(C(=O)OC)cc(S(=O)(=O)O)c1`, -14.3%; in that of `CCCCCCCCCCCCN(CCCCCCCCCCCC)CCCCCCCCCCCC`, -20.3%. With `Cc1sccc1Br`, the “activity change, negative = inhibition” value is 6.02% [at 53 µM]. For `CN1C(=O)N(C)C(O)C1O` (stereo unspecified), the “activity change, negative = inhibition” value is -13.4%.

Take `COC(=O)CCSCCC(=O)OC`: the “activity change, negative = inhibition” value was -5.96%.

With `O=[N+]([O-])c1ccc(F)cc1F`, the “activity change, negative = inhibition” value was 5.35%. As for `CCO[Si](CCC1CCC2OC2C1)(OCC)OCC` (stereo unspecified), the “activity change, negative = inhibition” value is -8.08%. Take `CN1N=C(C(N)=O)CCC1=O`: the “activity change, negative = inhibition” value was 0.917% [at 53 µM].

Regarding `Cc1ccc(Cl)cc1Cl`, the “activity change, negative = inhibition” value is -12.4%. In the case of `C=C(C)C(=O)OCCCCCCCC(C)C`, the “activity change, negative = inhibition” value is -18.7%.

The record behind these values is PubChem BioAssay (Tox21).
